The source of these data is PubChem BioAssay (Tox21).

Inconclusive results are not listed. Values without a mark were called inactive. Calls come from the whole dose curve; as a rule, active = well fitted cell-killing curve with a large enough effect in the repeat runs; inconclusive = weak or mixed curves, or effect the other way; inactive = flat fitted curve, though single readings scatter.
% is set by controls: 0 for no effect and ±100 for the full control effect.

A short description of this test: qHTS assay to identify small molecule agonists of the TGF-beta/Smad signaling pathway - cell viability counter screen (AID 1346829). Note: top concentration of the series differs between compounds; nearly all actives have a fitted effect of over 45% in size. Conditions: SBE-bla HEK293T viability, CellTiter-Glo luminescence, 5 h; series mostly up to 76.8 µM; activity change, negative = cytotoxicity: at the top concentration. The text has this:
National Center for Advancing Translational Sciences [NCATS]
NIH Chemical Genomics Center [NCGC]
U.S. Environmental Protection Agency [EPA]
National Institutes of Environmental Health Sciences [NIEHS]
National Toxicology Program [NTP]
U.S. Food and Drug Administration [FDA]
Transforming growth factor beta (TGF-beta) superfamily consists of a large number of structurally related dimeric proteins that act as hormones or local mediators in regulating a wide range of biological functions. This superfamily includes TGF-betas themselves, the bone morphogenetic proteins (BMPs) and the activins. These ligands induce oligomerization of serine/threonine receptor kinases and phosphorylate the cytoplasmic signaling molecules of Smad protein family. CellSensor SBE-bla HEK 293T cell line (Life Technologies, Carlsbad, CA), responsive to TGF-beta was used to screen Tox21 10K compound library for identification of agonists/antagonists of the Smad signaling pathway. This cell line contains a beta-lactamase reporter gene under control of the Smad binding element (SBE) stably integrated into HEK 293T cells. Also cytotoxicity of the compounds was tested in parallel by measuring the cell viability using CellTiter-Glo assay system in the same wells.
Tox21 Assay Protocol Summary:
SBE-bla HEK 293T cells were dispensed at 4,000/well in 6 uL of assay medium into black wall/clear-bottom 1536-well plates using a Multidrop Combi (ThermoFisher Scientific, Waltham, MA) dispenser. After the assay plates were incubated at 37 C and 5% CO2 for an overnight, 23 nL of compounds dissolved in DMSO, positive controls or DMSO only was transferred to the assay plate by a Pintool station (Kalypsys, San Diego, CA). The assay plates were incubated at 37 C and 5% CO2 for 5 hr. One uL of LiveBLAzer B/G FRET substrate (Life Technologies) was added using a Flying Reagent Dispenser (FRD, Aurora Discovery, San Diego, CA) and the plates were incubated at room temperature for 2 hr. Fluorescence intensity (405 nm excitation, 460 nm and 530 nm emissions) was measured using an Envision plate reader (PerkinElmer, Shelton, CT). For cytotoxicity read, 4 uL of CellTiter-Glo reagent (Promega Corporation, Madison, WI) was added to each well of the assay plates using FRD. After 30min incubation at room temperature, the luminescence intensity was measured using ViewLux plate reader (PerkinElmer).
Regarding `CC/C=C\CCCCO`, the “activity change, negative = cytotoxicity” value is 5.04%.
Regarding `NC1CCN(c2cccc(Cl)n2)CC1`, the “activity change, negative = cytotoxicity” value is 3.2% [at 35.3 µM].
For the molecule `COc1ccc(NC(C)=O)cc1`, the “activity change, negative = cytotoxicity” value is 2.73%.
Consider `CCO[Si](C)(OCC)OCC`, for which the “activity change, negative = cytotoxicity” value was -8.77%.
Next, `CC(C)COC(=O)C(C)C`: -17.3%.
`O=C1C(CCS(=O)c2ccccc2)C(=O)N(c2ccccc2)N1c1ccccc1` (stereo not given): the “activity change, negative = cytotoxicity” value was 11% [at 35.3 µM].
For `CCC(=O)/C=C/c1ccc(OC)cc1`, the “activity change, negative = cytotoxicity” value was 2.16%.
Turning to `COc1cc(O)cc(O)c1`, the “activity change, negative = cytotoxicity” value is 3.52% [at 35.3 µM].
Next, `Oc1cc(O)c2c(c1)O[C@H](c1ccc(O)c(O)c1)[C@H](O)C2`: 0.201% [at 35.3 µM].
Regarding `CNc1ncnc2nc[nH]c12`, the “activity change, negative = cytotoxicity” value is -0.183%.
Next, `CCN1CCCC1CNC(=O)c1cc(S(N)(=O)=O)ccc1OC` (stereo not given): -5.73%.
The same measure for `CN(C)C(=O)Nc1ccccc1`: -5.83%.
Regarding `CCCCC=O`, the “activity change, negative = cytotoxicity” value is 0.89%.
Regarding `CN(C)CCn1nnnc1SCC1=C(C(=O)O)N2C(=O)[C@@H](NC(=O)Cc3csc(N)n3)[C@H]2SC1`, the “activity change, negative = cytotoxicity” value is 1.62% [at 35.3 µM].
Next, `CCN(CC)S(=O)(=O)c1ccc(C(=O)O)cc1`: 8.12% [at 35.3 µM].
For `OCCCCCCO`, the “activity change, negative = cytotoxicity” value is -0.997%.
As to `COC(=O)[C@H]1[C@H]2C[C@@H]3c4[nH]c5cc(OC)ccc5c4CCN3C[C@H]2C[C@@H](OC(=O)COc2ccc(OC)cc2)[C@@H]1OC`, the “activity change, negative = cytotoxicity” value is 8.84% [at 35.3 µM].
Next, `CC1=CC(=O)CCC1`: 14.5%; `NC(=O)Nc1nc2ccccc2[nH]1`: -1.03%; `COCCOC(=O)CC#N`: -3.57%.
For the molecule `COc1cccc(OC)c1`, the “activity change, negative = cytotoxicity” value is 2.89%.
Next, `COc1ccc2cc(C=O)ccc2c1`: 1.18% [at 35.3 µM].
Regarding `CCN1CCCC(OC(=O)C(c2ccccc2)c2ccccc2)C1` (stereo not given), the “activity change, negative = cytotoxicity” value was -8.6% [at 35.3 µM].
Turning to `C=C[Si](OC)(OC)OC`, the “activity change, negative = cytotoxicity” value is 9.68%.
For the molecule `OCC(O)[C@@H](O)[C@H](O)[C@H](O)CO[C@H]1O[C@H](CO)[C@@H](O)[C@H](O)[C@H]1O` (stereo not given in full), the “activity change, negative = cytotoxicity” value was -0.65%.
Regarding `C1COCCO1`, the “activity change, negative = cytotoxicity” value is -3.77%.
With `O=C(O)CCNC(=O)c1ccc(N=Nc2ccc(O)c(C(=O)O)c2)cc1`, the “activity change, negative = cytotoxicity” value is 4.28% [at 35.3 µM].
`CCCC=O`: the “activity change, negative = cytotoxicity” value is 10%.
As for `Nc1[nH]c(=O)ncc1F`, the “activity change, negative = cytotoxicity” value is -6.14% [at 35.3 µM].
Next, `CSc1ccc(C=O)cc1`: 1.6%; `CCCCCCOC(=O)CC(CC(=O)OCCCCCC)(OC(=O)CCC)C(=O)OCCCCCC`: 0.03%; `NC(=O)c1ncn([C@@H]2O[C@H](CO)[C@@H](O)[C@H]2O)c1N`: 6.79% [at 35.3 µM].
The same measure for `CCCC(C)C(=O)O` (stereo not given): -7.54%; for `CN(C)C(=O)C(CCN1CCC(O)(c2ccc(Cl)cc2)CC1)(c1ccccc1)c1ccccc1`: -11.4% [at 35.3 µM].
With `CCCCCCC(CCCCCCCCCCC(=O)OCC(COC(C)=O)OC(C)=O)OC(C)=O` (stereo not given), the “activity change, negative = cytotoxicity” value was 8.76% [at 35.3 µM].
Regarding `CCCCc1ccc(N)cc1`, the “activity change, negative = cytotoxicity” value is 0.241%.
As to `NC(=O)c1ncn([C@@H]2O[C@H](CO)[C@@H](O)[C@H]2O)c1O`, the “activity change, negative = cytotoxicity” value was -10.5% [at 35.3 µM].
As for `C1C2OC2C2C1C1CC2C2OC12` (stereo not given), the “activity change, negative = cytotoxicity” value is 7.25%.
Take `C=C(C)C1CC=C(C)C(O)C1` (stereo not given): the “activity change, negative = cytotoxicity” value was 1.76%.
Turning to `CCCCCCCCCCCCCCCCCCOCC(O)CO` (stereo not given), the “activity change, negative = cytotoxicity” value was 7.26% [at 35.3 µM].
